The campaign covered roughly 310,000 compounds. About 14,000 (4.5%) showed an effect of 50% or more. The effect is printed as a negative number. The entries come from a sample that favours strong results as a whole.
Molecular target: human ether-à-go-go-related gene (hERG) potassium channel (human, UniProt Q12809)
Assay: primary screen, population patch clamp on CHO cells stably expressing hERG; higher = less effect of the substance
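Note: peak tail current of the secondary pulse compared with the same well before compound.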

Sequence of human ether-à-go-go-related gene (hERG) potassium channel (Q12809 whole entry, looked up): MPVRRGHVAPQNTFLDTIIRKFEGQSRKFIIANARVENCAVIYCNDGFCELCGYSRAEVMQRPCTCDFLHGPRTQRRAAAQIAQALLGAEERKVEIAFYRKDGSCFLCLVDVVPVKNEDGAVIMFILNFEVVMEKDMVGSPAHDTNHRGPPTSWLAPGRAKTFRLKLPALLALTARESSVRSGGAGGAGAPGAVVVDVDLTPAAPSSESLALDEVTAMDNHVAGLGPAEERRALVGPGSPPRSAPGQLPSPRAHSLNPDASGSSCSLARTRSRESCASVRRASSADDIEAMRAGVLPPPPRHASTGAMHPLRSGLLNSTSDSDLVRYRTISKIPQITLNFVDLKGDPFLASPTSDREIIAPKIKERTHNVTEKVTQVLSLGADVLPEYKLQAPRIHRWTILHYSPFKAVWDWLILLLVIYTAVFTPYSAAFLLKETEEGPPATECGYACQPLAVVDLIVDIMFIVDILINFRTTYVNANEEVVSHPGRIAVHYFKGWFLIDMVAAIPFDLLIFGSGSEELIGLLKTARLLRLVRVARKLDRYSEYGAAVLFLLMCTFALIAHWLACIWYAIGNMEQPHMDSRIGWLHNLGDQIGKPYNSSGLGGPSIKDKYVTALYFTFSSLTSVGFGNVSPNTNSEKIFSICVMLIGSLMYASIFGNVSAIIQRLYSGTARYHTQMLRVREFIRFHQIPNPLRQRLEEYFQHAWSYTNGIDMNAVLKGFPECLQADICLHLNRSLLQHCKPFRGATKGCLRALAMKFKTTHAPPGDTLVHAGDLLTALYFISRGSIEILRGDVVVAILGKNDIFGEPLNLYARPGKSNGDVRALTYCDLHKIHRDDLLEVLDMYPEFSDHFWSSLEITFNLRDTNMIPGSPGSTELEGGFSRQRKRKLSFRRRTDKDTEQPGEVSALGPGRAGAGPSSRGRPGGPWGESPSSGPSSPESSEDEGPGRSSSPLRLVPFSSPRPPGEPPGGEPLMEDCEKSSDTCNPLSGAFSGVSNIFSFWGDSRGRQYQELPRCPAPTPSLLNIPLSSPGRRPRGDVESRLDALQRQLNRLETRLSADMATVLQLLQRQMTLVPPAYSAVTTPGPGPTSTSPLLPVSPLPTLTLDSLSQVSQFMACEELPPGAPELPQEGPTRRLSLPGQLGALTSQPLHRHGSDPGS

Going from `Cc1cc(C)cc(C(=O)NC(CC(N)=O)c2ccc(N3CCC(Br)CC3)c([N+](=O)[O-])c2)c1` (centres unmarked) to `CCc1ccc(OCC(=O)N/N=C/c2cc([N+](=O)[O-])ccc2N2CCOCC2)cc1`, the “hERG current change (%, negative = inhibition) at 10uM” value rises from -16.1% to -14.6%.

Going from `CC(Oc1cccc(Cl)c1)C(=O)Nc1cc(S(=O)(=O)N2CCOCC2)ccc1N1CCCC1` (centres unmarked) to `CC(Oc1cccc(Cl)c1)C(=O)Nc1cc(S(=O)(=O)N2CCOCC2)ccc1N1CCCCC1` (centres unmarked), the “hERG current change (%, negative = inhibition) at 10uM” value rises from -24.8% to 8.44%.

Compared with `CC(Oc1ccc(Br)cc1)C(=O)Nc1cc(S(=O)(=O)N2CCOCC2)ccc1N1CCCC1` (centres unmarked), `CC(Oc1ccc(F)cc1)C(=O)Nc1cc(S(=O)(=O)N2CCOCC2)ccc1N1CCCC1` (centres unmarked) is higher in “hERG current change (%, negative = inhibition) at 10uM” value: -5.62% for the first, 13.7% for the second.

Compared with `CCN1CCN(c2ccc(S(=O)(=O)N3CCOCC3)cc2NC(=O)C(C)Oc2cccc(Cl)c2)CC1` (centres unmarked), `CCN1CCN(c2ccc(S(=O)(=O)N3CCOCC3)cc2NC(=O)C(C)Oc2ccc(Cl)cc2)CC1` (centres unmarked) is lower in “hERG current change (%, negative = inhibition) at 10uM” value: -70.8% for the first, -70.9% for the second.

Going from `CC(Oc1ccc(F)cc1)C(=O)Nc1cc(S(=O)(=O)N2CCCCC2)ccc1N1CCOCC1` (centres unmarked) to `CC(Oc1ccc(F)cc1)C(=O)Nc1cc(S(=O)(=O)N2CCOCC2)ccc1N1CCCCC1` (centres unmarked), the “hERG current change (%, negative = inhibition) at 10uM” value rises from -5.21% to 6.32%.

First: CC(=O)c1ccc(OCC(=O)Nc2ccccc2N2CCCC2)cc1
Second: CCN1CCN(c2ccccc2NC(=O)C(C)Oc2ccc(C(C)=O)cc2)CC1 (centres unmarked)
The “hERG current change (%, negative = inhibition) at 10uM” value of the first is higher: -2.74% for the first, -51.6% for the second.

Compared with `CCN1CCN(c2ccc(S(=O)(=O)N3CCCCC3)cc2NC(=O)C(C)Oc2ccc(F)cc2)CC1` (centres unmarked), `CCN1CCN(c2ccc(S(=O)(=O)N3CCOCC3)cc2NC(=O)C(C)Oc2ccc(F)cc2)CC1` (centres unmarked) is higher in “hERG current change (%, negative = inhibition) at 10uM” value: -72.7% for the first, -57.4% for the second.

First: CC(Oc1cccc(Cl)c1)C(=O)Nc1ccccc1N1CCCC1 (centres unmarked)
Second: CC(Oc1cccc(Cl)c1)C(=O)Nc1cc(S(=O)(=O)N2CCCCC2)ccc1N1CCOCC1 (centres unmarked)
The “hERG current change (%, negative = inhibition) at 10uM” value of the first is lower: -15.3% for the first, -8.24% for the second.

Going from `O=C(Nc1cccnc1)C1(c2ccccc2)CCCC1` to `CCN1C(=O)C(CC(=O)NCCc2ccccc2)N(NC(=O)c2cccnc2)C1=S` (centres unmarked), the “hERG current change (%, negative = inhibition) at 10uM” value falls from 4.11% to -21.1%.

Compared with `O=[N+]([O-])/C=C1/NCCN1Cc1ccc(Cl)nc1`, `O=C(NCc1cccc(Cl)c1)c1cnccn1` is lower in “hERG current change (%, negative = inhibition) at 10uM” value: -1.96% for the first, -9.28% for the second.

Compared with `CC1CCc2c(C(=O)NCc3ccco3)csc2C1` (centres unmarked), `COC(=O)c1ccc2c(c1)S(=O)(=O)NC(=NCc1ccco1)S2` is lower in “hERG current change (%, negative = inhibition) at 10uM” value: -8.96% for the first, -23.8% for the second.

Going from `Cn1c(SCC(=O)O)nc2sc3c(c2c1=O)CCC3` to `O=C(CSc1nccn(-c2ccc(Br)cc2)c1=O)NC1CCCC1`, the “hERG current change (%, negative = inhibition) at 10uM” value falls from 30.3% to 13.7%.

Compared with `CCn1ncc(-c2csc(N)n2)c1C`, `CCN(CC)S(=O)(=O)c1ccc(-c2cn3ccc(C)cc3n2)cc1` is higher in “hERG current change (%, negative = inhibition) at 10uM” value: 0.511% for the first, 7.52% for the second.

First: BrC(=C\c1ccccc1)/C=N/N1CCN(Cc2ccccc2)CC1
Second: CN1CCN(C(c2ccccc2)c2ccccc2)CC1.Cl
The “hERG current change (%, negative = inhibition) at 10uM” value of the first is higher: 4.34% for the first, -12.1% for the second.

Going from `O=C(CSc1nc2cc(Cl)ccc2s1)Nc1cccc(S(=O)(=O)N2CCOCC2)c1` to `O=C(Cc1ccc(S(=O)(=O)N2CCOCC2)s1)N1CCN(S(=O)(=O)c2cccc(Cl)c2)CC1`, the “hERG current change (%, negative = inhibition) at 10uM” value rises from -10.7% to -5.33%.

Compared with `S=C(NCCc1ccccc1)Nc1ccc(Br)cn1`, `CCC[C@@H](CNC)NC[C@H](Cc1ccccc1)NCCCCc1ccccc1` is lower in “hERG current change (%, negative = inhibition) at 10uM” value: 3.98% for the first, -6.02% for the second.

First: CC(Oc1ccc(F)cc1)C(=O)Nc1cc(S(=O)(=O)N2CCOCC2)ccc1N1CCN(C)CC1 (centres unmarked)
Second: O=C(Cc1cccs1)N1CCN(c2cccc(Cl)c2)CC1
The “hERG current change (%, negative = inhibition) at 10uM” value of the first is lower: -29.9% for the first, -12% for the second.

First: C=CCN1C(=O)/C(=C\c2ccc(Oc3nc(N4CCOCC4)nc(N4CCOCC4)n3)c(OC)c2)SC1=S
Second: C=CCc1ccc(OCC(O)CN2CCN(c3ccccc3)CC2)c(OC)c1.Cl (centres unmarked)
The “hERG current change (%, negative = inhibition) at 10uM” value of the first is higher: 15.9% for the first, -70.3% for the second.

Compared with `COCCn1c(=S)[nH]c2cc(C(=O)NCCCN3CCOCC3)ccc2c1=O`, `CCN(CC)S(=O)(=O)c1ccc(C(=O)NCCCN=C2NS(=O)(=O)c3ccccc32)cc1` is lower in “hERG current change (%, negative = inhibition) at 10uM” value: 8.93% for the first, -5.24% for the second.

First: CCCC[C@@H](CNC)NC[C@H](Cc1ccc(O)cc1)NCCc1ccc(OCC)cc1
Second: CCC[C@H](CN[C@@H](CNC)[C@H](C)O)NCCc1ccc(OC)cc1
The “hERG current change (%, negative = inhibition) at 10uM” value of the first is lower: -53.7% for the first, 2.16% for the second.

Going from `Cc1[nH]c2ccccc2c1/C=N/n1cnnc1` to `CCCC(=O)Nc1nnc(-c2ccccc2)o1`, the “hERG current change (%, negative = inhibition) at 10uM” value falls from 10.2% to 7.03%.

Compared with `COCCn1c(C)cc(C(=O)COc2ccc(N(C)S(=O)(=O)c3ccc(C)cc3)cc2)c1C`, `CCOc1ccc(NC(=O)CN(C)C(=O)c2cc(-c3ccc(OC)cc3)nc3ccccc23)cc1OCC` is higher in “hERG current change (%, negative = inhibition) at 10uM” value: -19.9% for the first, -2.15% for the second.

Going from `OC(COC(c1ccccc1)c1ccccc1)CN1CCN(c2cccc(Cl)c2)CC1` (centres unmarked) to `O=C(O)C(=O)O.OC(COCc1cccs1)CN1CCN(c2cccc(Cl)c2)CC1` (centres unmarked), the “hERG current change (%, negative = inhibition) at 10uM” value falls from 6.16% to -63.8%.

Going from `OC(COCc1cccs1)CN1CCN(c2cccc(C(F)(F)F)c2)CC1` (centres unmarked) to `CN1CCCN(CC(O)COCc2cccs2)CC1` (centres unmarked), the “hERG current change (%, negative = inhibition) at 10uM” value rises from -69.6% to -2.94%.

Going from `Cl.OC(COCc1cccs1)CN1CCCCCC1` (centres unmarked) to `COc1cc(COCC(O)CN2CCCCC2C)cc(OC)c1OC.Cl` (centres unmarked), the “hERG current change (%, negative = inhibition) at 10uM” value rises from -21.9% to 20.6%.

Going from `CCOC(=O)CNC(=O)c1cn(CC(C)C)c(=O)c2cc(OC)c(OC)cc12` to `COc1ccc(CCNC(=O)c2nnn(CC(=O)Nc3ccccc3C)c2N)cc1OC`, the “hERG current change (%, negative = inhibition) at 10uM” value rises from -24% to 16.3%.

Compared with `CCOc1ccc(NC(=O)CN(C)C(=O)c2cccnc2Sc2ccc(C)c(C)c2)cc1OCC`, `CCOc1ccc(NC(=O)CN(C)C(=O)c2cccnc2Sc2ccc(Cl)cc2)cc1OCC` is lower in “hERG current change (%, negative = inhibition) at 10uM” value: 0.0885% for the first, -52.4% for the second.

Going from `CCOc1ccc(NC(=O)CN(C)C(=O)c2cccnc2Sc2ccccc2Cl)cc1OCC` to `CCOc1ccc(NC(=O)CN(C)C(=O)c2cc(C)nc3ccccc23)cc1OCC`, the “hERG current change (%, negative = inhibition) at 10uM” value falls from -8.63% to -16.2%.

First: COCCN(CC(=O)Nc1cccc(C)c1C)C(=O)c1ccc2ccccc2n1
Second: COCCN(CC(=O)Nc1cccc(C)c1C)C(=O)c1cc2ccccc2cc1OC
The “hERG current change (%, negative = inhibition) at 10uM” value of the first is higher: -0.121% for the first, -26.7% for the second.

Compared with `CCOc1ccc(NC(=O)CN(C)C(=O)c2cc(-c3ccncc3)nc3ccccc23)cc1OCC`, `COCCN(CC(=O)Nc1cccc(C)c1C)C(=O)c1cc(-c2ccncc2)nc2ccccc12` is higher in “hERG current change (%, negative = inhibition) at 10uM” value: -58.6% for the first, -57.3% for the second.

Going from `CC(=O)N1N=C(c2ccc(C)cc2)OC1c1ccc(Br)cc1` (centres unmarked) to `CSc1ncccc1C(=O)Nc1ccc(C)cn1`, the “hERG current change (%, negative = inhibition) at 10uM” value falls from 27.8% to 0.536%.

First: Cc1nnc(NC(=O)CSc2ccc(-c3ccco3)nn2)s1
Second: Cc1nnc(NC(=O)CSc2nnc(CNC(=O)c3ccc(S(=O)(=O)N(C)C)cc3)o2)s1
The “hERG current change (%, negative = inhibition) at 10uM” value of the first is lower: 9.75% for the first, 22.6% for the second.

Compared with `CC(C)NC(=O)CSc1nc(N)c(NC(=O)c2ccco2)c(=O)[nH]1`, `CC(Cl)C(=O)NNC(=O)CNS(=O)(=O)c1ccccc1` (centres unmarked) is lower in “hERG current change (%, negative = inhibition) at 10uM” value: 14.7% for the first, -0.478% for the second.

First: OCCNc1nc2nonc2nc1NCCO
Second: C=CCc1ccc(OCC(O)COc2ccc(CC=C)cc2OC)c(OC)c1
The “hERG current change (%, negative = inhibition) at 10uM” value of the first is higher: 11% for the first, -24.5% for the second.

Going from `Cc1cccc(CN2CCN(C(c3ccccc3)c3ccc(Cl)cc3)CC2)c1.Cl` (centres unmarked) to `CN1CCN(C(c2ccccc2)c2ccc(Cl)cc2)CC1.Cl` (centres unmarked), the “hERG current change (%, negative = inhibition) at 10uM” value falls from 18.5% to -60.9%.

First: CN1CCCN(C(c2ccccc2)c2ccc(Cl)cc2)CC1.Cl (centres unmarked)
Second: Clc1ccc(C(c2ccccc2)N2CCNCC2)cc1 (centres unmarked)
The “hERG current change (%, negative = inhibition) at 10uM” value of the first is lower: -73.8% for the first, -22.7% for the second.

Compared with `CN1CCN(C(c2cccc(Cl)c2)c2ccccc2Cl)CC1.O=C(O)/C=C\C(=O)O` (centres unmarked), `O=C(O)/C=C/C(=O)N1CCN(C(c2ccccc2)c2ccccc2)CC1` is higher in “hERG current change (%, negative = inhibition) at 10uM” value: -73.1% for the first, 40.8% for the second.

First: CN1CCN(C(=O)/C=C/c2cccc(Cl)c2)CC1
Second: Clc1ccc(C(c2ccccc2)N2CCN(c3ccccn3)CC2)cc1 (centres unmarked)
The “hERG current change (%, negative = inhibition) at 10uM” value of the first is lower: -6.45% for the first, -5.64% for the second.

First: COc1cccc(CN2CCN(c3ncccn3)CC2)c1OC
Second: C=CCc1ccc(OCC(O)CN2CCN(c3ccccc3OC)CC2)c(OC)c1.Cl (centres unmarked)
The “hERG current change (%, negative = inhibition) at 10uM” value of the first is higher: -3.3% for the first, -16.2% for the second.

First: Cc1ccc(CS/C(Nc2ccccc2C)=C(\C#N)C(=O)NCc2ccco2)c(C)c1
Second: CN(C)/C=C\C(=C/C(=O)C(F)(F)F)Nc1ccccc1Oc1ccccc1
The “hERG current change (%, negative = inhibition) at 10uM” value of the first is higher: 9.03% for the first, -24.4% for the second.

Going from `CCC1(CC)C(=O)C2=C3C1[C@H](C(=O)OC)C=C(C(=O)OC)C[C@H]3[C@H]1C(=O)N(CC(=O)OC)C(=O)[C@H]1[C@H]2C` (some centres unmarked) to `COc1ccc(OC)c(S(=O)(=O)Nc2cc3c4c(c2)CCN4C(=O)CC3)c1`, the “hERG current change (%, negative = inhibition) at 10uM” value falls from 5.84% to -2.69%.

Compared with `C=CCn1c(SCC(=O)N2CC(=O)Nc3ccccc32)nc2scc(-c3ccccc3)c2c1=O`, `C=CCc1ccc(OCC(O)CN2CCc3ccccc3C2)c(OC)c1.Cl` (centres unmarked) is lower in “hERG current change (%, negative = inhibition) at 10uM” value: -1.72% for the first, -68.8% for the second.

Going from `Cc1ccc(NC(/C=C/N(C)C)=C/C(=O)C(F)(F)F)c(C)c1` to `CN(C)/C=C/C(=C\C(=O)C(F)(F)F)Nc1ccc(C(F)(F)F)cc1`, the “hERG current change (%, negative = inhibition) at 10uM” value rises from -56.7% to 2.83%.

Going from `COc1cc(COCC(O)CN2CCc3ccccc3C2)cc(OC)c1OC.Cl` (centres unmarked) to `C=CCc1ccc(OCC(O)CN2CCC(Cc3ccccc3)CC2)c(OC)c1.Cl` (centres unmarked), the “hERG current change (%, negative = inhibition) at 10uM” value falls from -21.7% to -77.5%.

For `C=CCc1ccc(OCC(O)CN2CCCCC2C)c(OC)c1.Cl` (centres unmarked), the “hERG current change (%, negative = inhibition) at 10uM” value was -55.1%.
